The full ranking holds about 16,000 sequences; the median of “rpm ratio (pull-down/input)” is about 0.5, and the highest 2% start at about 5.5. This is one part of a sample in which the highest values are shown more often than they occur.
Biological target: T1, MBP-FoxP3dN (Mus musculus, UniProt Q99JB6 188-423)
T1 sequence: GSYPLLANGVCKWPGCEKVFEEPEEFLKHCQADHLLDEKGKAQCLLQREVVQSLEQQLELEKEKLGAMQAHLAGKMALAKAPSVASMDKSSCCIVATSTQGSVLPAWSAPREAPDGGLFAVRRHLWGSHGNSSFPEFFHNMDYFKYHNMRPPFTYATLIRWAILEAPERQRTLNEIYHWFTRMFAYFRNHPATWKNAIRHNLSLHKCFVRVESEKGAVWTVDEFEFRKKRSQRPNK
Experiment: PD-seq (MBP pull-down with sequencing); 20 mM Tris-HCl pH 7.5, 100 mM NaCl, 1.5 mM MgCl2, 0.4 uM protein, 0.1 uM dsDNA library, 30 min, room temperature, amylose pull-down; high values mean tight binding
Conditions: protein: recombinant; tags: His6-MBP; chain copies: 2; dsDNA, one strand shown
Summary of the method: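 Binding is given as reads-per-million enrichment, pull-down over input, with replicates pooled. The bait was an N-terminus-lacking mouse FoxP3 or FoxP1 fragment with a His6-MBP tag, expressed in E. coli and used at 0.4 µM with 0.1 µM Klenow-filled degenerate double-stranded DNA library for 30 min at room temperature in Tris pH 7.5 buffer with NaCl and MgCl2. Amylose resin pull-down with three washes was followed by proteinase K release, PCR barcoding and Illumina sequencing.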

Row | Sequence | binding signal
1 | GATGATTGTTCTCCCAGCTGATGAATTGTGGACCTCGAGTAAACAAATTTTCCTAATCTTTCTGTTCAAGCGCCATCTAC | 0.571 RPM ratio (pull-down/input)
2 | GATGATTGTTCTCCCAGCTGATGAATTCCCATGGTCGAGTAAACAAATTTTCCTAATCTTTCTGTTCAAGCGCCATCTAC | 0.262 RPM ratio (pull-down/input)
3 | GATGATTGTTCTCCCAGCTGATGAATTGCCATCTTCGAGTAAACAAATTTTCCTAATCTTTCTGTTCAAGCGCCATCTAC | 1.07 RPM ratio (pull-down/input)
4 | GATGATTGTTCTCCCAGCTGATGAATTGTATTTCTCGAGTAAACAAATTTTCCTAATCTTTCTGTTCAAGCGCCATCTAC | 2.06 RPM ratio (pull-down/input)
5 | GATGATTGTTCTCCCAGCTGATGAATTTGTATCCTCGAGTAAACAAATTTTCCTAATCTTTCTGTTCAAGCGCCATCTAC | 5.4 RPM ratio (pull-down/input)
6 | GATGATTGTTCTCCCAGCTGATGAATTGAGCACGTCGAGTAAACAAATTTTCCTAATCTTTCTGTTCAAGCGCCATCTAC | 0.919 RPM ratio (pull-down/input)
7 | GATGATTGTTCTCCCAGCTGATGAATTAGGACGCTCGAGTAAACAAATTTTCCTAATCTTTCTGTTCAAGCGCCATCTAC | 0.484 RPM ratio (pull-down/input)
8 | GATGATTGTTCTCCCAGCTGATGAATTCCATTCGTCGAGTAAACAAATTTTCCTAATCTTTCTGTTCAAGCGCCATCTAC | 0.494 RPM ratio (pull-down/input)
9 | GATGATTGTTCTCCCAGCTGATGAATTACTGATTTCGAGTAAACAAATTTTCCTAATCTTTCTGTTCAAGCGCCATCTAC | 0.523 RPM ratio (pull-down/input)
10 | GATGATTGTTCTCCCAGCTGATGAATTCCGCATGTCGAGTAAACAAATTTTCCTAATCTTTCTGTTCAAGCGCCATCTAC | 5.82 RPM ratio (pull-down/input)
11 | GATGATTGTTCTCCCAGCTGATGAATTGTGCCTCTCGAGTAAACAAATTTTCCTAATCTTTCTGTTCAAGCGCCATCTAC | 6.79 RPM ratio (pull-down/input)
12 | GATGATTGTTCTCCCAGCTGATGAATTTACTGGCTCGAGTAAACAAATTTTCCTAATCTTTCTGTTCAAGCGCCATCTAC | 0.472 RPM ratio (pull-down/input)
13 | GATGATTGTTCTCCCAGCTGATGAATTAGCCCATTCGAGTAAACAAATTTTCCTAATCTTTCTGTTCAAGCGCCATCTAC | 0.4 RPM ratio (pull-down/input)
14 | GATGATTGTTCTCCCAGCTGATGAATTTGAATTTTCGAGTAAACAAATTTTCCTAATCTTTCTGTTCAAGCGCCATCTAC | 0.538 RPM ratio (pull-down/input)
15 | GATGATTGTTCTCCCAGCTGATGAATTGTACCCATCGAGTAAACAAATTTTCCTAATCTTTCTGTTCAAGCGCCATCTAC | 0.472 RPM ratio (pull-down/input)
16 | GATGATTGTTCTCCCAGCTGATGAATTGTAGTTCTCGAGTAAACAAATTTTCCTAATCTTTCTGTTCAAGCGCCATCTAC | 1.39 RPM ratio (pull-down/input)
17 | GATGATTGTTCTCCCAGCTGATGAATTATTCCCATCGAGTAAACAAATTTTCCTAATCTTTCTGTTCAAGCGCCATCTAC | 0.334 RPM ratio (pull-down/input)
18 | GATGATTGTTCTCCCAGCTGATGAATTTTTTGTGTCGAGTAAACAAATTTTCCTAATCTTTCTGTTCAAGCGCCATCTAC | 0.531 RPM ratio (pull-down/input)
19 | GATGATTGTTCTCCCAGCTGATGAATTTGTTTGATCGAGTAAACAAATTTTCCTAATCTTTCTGTTCAAGCGCCATCTAC | 5.99 RPM ratio (pull-down/input)
20 | GATGATTGTTCTCCCAGCTGATGAATTTGTATTTTCGAGTAAACAAATTTTCCTAATCTTTCTGTTCAAGCGCCATCTAC | 4.85 RPM ratio (pull-down/input)
21 | GATGATTGTTCTCCCAGCTGATGAATTCTGGCCATCGAGTAAACAAATTTTCCTAATCTTTCTGTTCAAGCGCCATCTAC | 1.12 RPM ratio (pull-down/input)
22 | GATGATTGTTCTCCCAGCTGATGAATTCAATTAGTCGAGTAAACAAATTTTCCTAATCTTTCTGTTCAAGCGCCATCTAC | 1.25 RPM ratio (pull-down/input)
23 | GATGATTGTTCTCCCAGCTGATGAATTTGTGTAATCGAGTAAACAAATTTTCCTAATCTTTCTGTTCAAGCGCCATCTAC | 4.48 RPM ratio (pull-down/input)
24 | GATGATTGTTCTCCCAGCTGATGAATTATACCCATCGAGTAAACAAATTTTCCTAATCTTTCTGTTCAAGCGCCATCTAC | 0.433 RPM ratio (pull-down/input)

Row | Sequence | binding signal
25 | GATGATTGTTCTCCCAGCTGATGAATTGAATTGATCGAGTAAACAAATTTTCCTAATCTTTCTGTTCAAGCGCCATCTAC | 0.917 RPM ratio (pull-down/input)
26 | GATGATTGTTCTCCCAGCTGATGAATTCTGTGTATCGAGTAAACAAATTTTCCTAATCTTTCTGTTCAAGCGCCATCTAC | 5.85 RPM ratio (pull-down/input)
27 | GATGATTGTTCTCCCAGCTGATGAATTGTATGTTTCGAGTAAACAAATTTTCCTAATCTTTCTGTTCAAGCGCCATCTAC | 3.89 RPM ratio (pull-down/input)
28 | GATGATTGTTCTCCCAGCTGATGAATTTTTTATATCGAGTAAACAAATTTTCCTAATCTTTCTGTTCAAGCGCCATCTAC | 0.31 RPM ratio (pull-down/input)
29 | GATGATTGTTCTCCCAGCTGATGAATTGTTTGTCTCGAGTAAACAAATTTTCCTAATCTTTCTGTTCAAGCGCCATCTAC | 7.63 RPM ratio (pull-down/input)
30 | GATGATTGTTCTCCCAGCTGATGAATTTACGTCGTCGAGTAAACAAATTTTCCTAATCTTTCTGTTCAAGCGCCATCTAC | 0.839 RPM ratio (pull-down/input)
31 | GATGATTGTTCTCCCAGCTGATGAATTAAGTCGCTCGAGTAAACAAATTTTCCTAATCTTTCTGTTCAAGCGCCATCTAC | 0.441 RPM ratio (pull-down/input)
32 | GATGATTGTTCTCCCAGCTGATGAATTTATATTGTCGAGTAAACAAATTTTCCTAATCTTTCTGTTCAAGCGCCATCTAC | 2.37 RPM ratio (pull-down/input)
33 | GATGATTGTTCTCCCAGCTGATGAATTGGCATCCTCGAGTAAACAAATTTTCCTAATCTTTCTGTTCAAGCGCCATCTAC | 4.28 RPM ratio (pull-down/input)
34 | GATGATTGTTCTCCCAGCTGATGAATTGCGAGGGTCGAGTAAACAAATTTTCCTAATCTTTCTGTTCAAGCGCCATCTAC | 0.611 RPM ratio (pull-down/input)
35 | GATGATTGTTCTCCCAGCTGATGAATTTAAGCATTCGAGTAAACAAATTTTCCTAATCTTTCTGTTCAAGCGCCATCTAC | 5.65 RPM ratio (pull-down/input)
36 | GATGATTGTTCTCCCAGCTGATGAATTATCGTATTCGAGTAAACAAATTTTCCTAATCTTTCTGTTCAAGCGCCATCTAC | 1.35 RPM ratio (pull-down/input)
37 | GATGATTGTTCTCCCAGCTGATGAATTAAGCGGATCGAGTAAACAAATTTTCCTAATCTTTCTGTTCAAGCGCCATCTAC | 0.341 RPM ratio (pull-down/input)
38 | GATGATTGTTCTCCCAGCTGATGAATTAAGCGCCTCGAGTAAACAAATTTTCCTAATCTTTCTGTTCAAGCGCCATCTAC | 1.4 RPM ratio (pull-down/input)
39 | GATGATTGTTCTCCCAGCTGATGAATTATGATTATCGAGTAAACAAATTTTCCTAATCTTTCTGTTCAAGCGCCATCTAC | 3.53 RPM ratio (pull-down/input)
40 | GATGATTGTTCTCCCAGCTGATGAATTTCGCATTTCGAGTAAACAAATTTTCCTAATCTTTCTGTTCAAGCGCCATCTAC | 6.94 RPM ratio (pull-down/input)
41 | GATGATTGTTCTCCCAGCTGATGAATTGTTTACCTCGAGTAAACAAATTTTCCTAATCTTTCTGTTCAAGCGCCATCTAC | 7.12 RPM ratio (pull-down/input)
42 | GATGATTGTTCTCCCAGCTGATGAATTTACCGGATCGAGTAAACAAATTTTCCTAATCTTTCTGTTCAAGCGCCATCTAC | 0.251 RPM ratio (pull-down/input)
43 | GATGATTGTTCTCCCAGCTGATGAATTTAGTATATCGAGTAAACAAATTTTCCTAATCTTTCTGTTCAAGCGCCATCTAC | 2.93 RPM ratio (pull-down/input)
44 | GATGATTGTTCTCCCAGCTGATGAATTGTTGAATTCGAGTAAACAAATTTTCCTAATCTTTCTGTTCAAGCGCCATCTAC | 1 RPM ratio (pull-down/input)
45 | GATGATTGTTCTCCCAGCTGATGAATTGATGCATTCGAGTAAACAAATTTTCCTAATCTTTCTGTTCAAGCGCCATCTAC | 6.87 RPM ratio (pull-down/input)
46 | GATGATTGTTCTCCCAGCTGATGAATTTGTTTTGTCGAGTAAACAAATTTTCCTAATCTTTCTGTTCAAGCGCCATCTAC | 7.57 RPM ratio (pull-down/input)
47 | GATGATTGTTCTCCCAGCTGATGAATTTGTGCCTTCGAGTAAACAAATTTTCCTAATCTTTCTGTTCAAGCGCCATCTAC | 4.02 RPM ratio (pull-down/input)
48 | GATGATTGTTCTCCCAGCTGATGAATTGCGCGTGTCGAGTAAACAAATTTTCCTAATCTTTCTGTTCAAGCGCCATCTAC | 4.88 RPM ratio (pull-down/input)
